Results on two compounds are retold here after PubChem BioAssay AID651843 (National Center for Advancing Translational Sciences (NCATS), 2012).

SMILES strings stand for the structures. The list shows a part of the results. Records with an inconclusive call do not appear. Calls of active or inactive are those of the source. Calls follow the shape of the dose curve; as a rule, active = well fitted inhibition curve with a large enough effect; inconclusive = small, poorly fitted or top-dose-only effect; inactive = no such curve, though single readings can be large or run the other way.

The assay is described as follows: qHTS Assay for Inhibitors of MBNL1-poly(CUG) RNA binding: Counterscreen HTRF assay. Conditions: His-Menin/biotin-MLL peptide TR-FRET counterscreen; series mostly up to 57.6 µM. The source says: NIH Chemical Genomics Center [NCGC] NIH Molecular Libraries Probe Production Centers Network [MLPCN] MLPCN Grant: R03 MH087421-01 Assay Submitter (PI): Charles Thornton NCGC Assay Overview: Expanded CTG repeats in the 3' untranslated region of the DM protein kinase (DMPK) gene causes type I myotonic dystrophy (DM1). DM1 is a multi-systemic disease with a prevalence of 1/7000. Clinical features include myotonia, progressive muscle weakness and wasting, cardiac arrhythmia, insulin resistance, hypersomnolence, cataracts, and other symptoms. The pathogenic effect of expanded CTG repeats stems from deleterious effects of the mutant transcript. CUGexp mRNA accumulates in nuclear foci and sequesters proteins of the muscleblind family, of which MBNL1 is the most common family member in skeletal muscles. […] This brings the terbium label within close proximity to XL665 to allow time-resolved fluorescence resonance energy transfer (TR-FRET). […]
This assay uses a ratiometric measurement of TR-FRET binding assay with His-Menin and Biotin-MLL peptide. […] (3) Add 1 ul of 0.22 ng/ul terbium labeled anti-His antibody (0.055 ng/ul final concentration) (4) Add 1 ul of 20 nM streptavidin-XL665 (5 nM final concentration) (5) Incubate 60 min at room temperature (6) Detect the assay plate in a EnVision plate reader (PerkinElmer) with Ex=340 nm, Em1=665 nm and Em2=545 nm.
(Quantitative high-throughput screening tests each substance at several concentrations.)
For `NCCC[C@H](N)CC(=O)N[C@H]1CNC(=O)[C@H]([C@H]2C[C@H](O)NC(N)=N2)NC(=O)/C(=C/NC(N)=O)NC(=O)[C@H](CO)NC(=O)[C@H](CO)NC1=O`, the compound was classed as inactive. In the case of `CCOC(=O)c1c(C)[nH]c2c1-c1ccccc1C(=O)C2=O` it was “inactive”.
